# Measurements published in PubChem BioAssay AID1963316 (National Center for Advancing Translational Sciences (NCATS), 2024).
# Records with an inconclusive call do not appear. Activity calls are given as the source filed them. Calls come from the whole dose curve.
# Target: Tyrosine-protein kinase ABL1 (Homo sapiens) (UniProt P00519)
# Experiment: ABL1 kinase (ABL1-N-HiBiT) SDR gain of signal screen - plus ATP
# Settings: purified ABL1-N-HiBiT enzyme, HiBiT luminescence with 50 uM ATP, 30 min; series mostly up to 57.5 µM
# Text: National Center for Advancing Translational Sciences (NCATS),
# National Institute of Health (NIH), Maryland
# Discovery and optimization of novel protein-binding ligands underlies many of the methods and applications of biology, drug discovery, clinical diagnostics, and environmental toxicology. Assays for detecting the interaction of, for example, a molecule with a macromolecular target also referred to here as the target of interest (TOI) is dependent on a compatible output technology. Depending on the nature and knowledge surrounding the TOI, whether a receptor, enzyme, regulatory subunit or scaffold, or a sequence-defined nucleic acid folded into a complex tertiary structure, assay strategies can vary widely.
# Here we exploit ligand-biased changes in the structural dynamics of the target protein to control reporter alpha complementation allowing a non-competitive, non-functional, non-separation measure of ligand-target interaction.
# Secondly, we show the specificity and sensitivity of the SDR for the Abelson tyrosine kinase (ABL1) compared to the serine/threonine protein kinase A, using an enriched chemical library of 128 compounds selected, in part, for activity annotated with ABL1 kinase activity using the Pharos database (3).
# (1) A. S. Dixon et al., NanoLuc Complementation Reporter Optimized for Accurate Measurement of Protein Interactions in Cells. ACS Chem Biol 11, 400-408 (2016).
# Chemistry & Biology, 19, 1060 - 1072 (2012).
# (3) K. J. Kelleher et al., Pharos 2023: an integrated resource for the understudied human proteome. Nucleic Acids Res 51, D1405-D1416 (2023).
# PROTOCOL TABLE (as described by Inglese J, Shamu CE and Guy RK. 2007)
# SEQUENCE No. (e.g., 1, 2, 3, etc.); […] (e.g., C. elegans, Compounds, Incubation, Read, etc.); VALUE and DESCRIPTION.
# 1. Reagent. Dispense 4 uL ABL1-N-HiBiT enzyme per well at a final enzyme concentration of 10 nM in buffer with 50 uM ATP (SDR assay) into columns 2-48 of four replicate Greiner 1536-well white, solid bottom high base, medium plates per assay. Dispense respective buffer without enzyme at 4 uL/well in column 1 of assay plates using BioRaptr 2.
# 2. Compounds. Library compounds added at 23 nL/well by pin transfer. DMSO neutral control and imatinib positive control added at 25 nL/well, transfer by Mosquito dispenser.
# 3. Incubation. Incubate enzyme and compounds at room temperature for 30 min, protected from light.
# 4. Reagent. (SDR assay) Add 3 uL/well of Nano-Glo HiBiT reagent (Promega) to assay plates with ATP.
# 5. Incubation. (SDR assay) Incubate enzyme solution and HiBiT reagent at room temperature for 10 min, protect from light.
# 6. Detector. (SDR assay) Luminescence measured using CCD-based camera (ViewLux) with settings as follows: Exposure, 1 sec; Gain, High; Speed, Slow; Binning, 2X.
# Inglese J, Shamu CE and Guy RK, Reporting data from high throughput screening of small molecule libraries, Nature Chemical Biology, 2007, 3(8): 438-441. doi.org/10.1038/nchembio0807-438.
# Tyrosine-protein kinase ABL1 (Homo sapiens), sequence (P00519 whole entry, looked up): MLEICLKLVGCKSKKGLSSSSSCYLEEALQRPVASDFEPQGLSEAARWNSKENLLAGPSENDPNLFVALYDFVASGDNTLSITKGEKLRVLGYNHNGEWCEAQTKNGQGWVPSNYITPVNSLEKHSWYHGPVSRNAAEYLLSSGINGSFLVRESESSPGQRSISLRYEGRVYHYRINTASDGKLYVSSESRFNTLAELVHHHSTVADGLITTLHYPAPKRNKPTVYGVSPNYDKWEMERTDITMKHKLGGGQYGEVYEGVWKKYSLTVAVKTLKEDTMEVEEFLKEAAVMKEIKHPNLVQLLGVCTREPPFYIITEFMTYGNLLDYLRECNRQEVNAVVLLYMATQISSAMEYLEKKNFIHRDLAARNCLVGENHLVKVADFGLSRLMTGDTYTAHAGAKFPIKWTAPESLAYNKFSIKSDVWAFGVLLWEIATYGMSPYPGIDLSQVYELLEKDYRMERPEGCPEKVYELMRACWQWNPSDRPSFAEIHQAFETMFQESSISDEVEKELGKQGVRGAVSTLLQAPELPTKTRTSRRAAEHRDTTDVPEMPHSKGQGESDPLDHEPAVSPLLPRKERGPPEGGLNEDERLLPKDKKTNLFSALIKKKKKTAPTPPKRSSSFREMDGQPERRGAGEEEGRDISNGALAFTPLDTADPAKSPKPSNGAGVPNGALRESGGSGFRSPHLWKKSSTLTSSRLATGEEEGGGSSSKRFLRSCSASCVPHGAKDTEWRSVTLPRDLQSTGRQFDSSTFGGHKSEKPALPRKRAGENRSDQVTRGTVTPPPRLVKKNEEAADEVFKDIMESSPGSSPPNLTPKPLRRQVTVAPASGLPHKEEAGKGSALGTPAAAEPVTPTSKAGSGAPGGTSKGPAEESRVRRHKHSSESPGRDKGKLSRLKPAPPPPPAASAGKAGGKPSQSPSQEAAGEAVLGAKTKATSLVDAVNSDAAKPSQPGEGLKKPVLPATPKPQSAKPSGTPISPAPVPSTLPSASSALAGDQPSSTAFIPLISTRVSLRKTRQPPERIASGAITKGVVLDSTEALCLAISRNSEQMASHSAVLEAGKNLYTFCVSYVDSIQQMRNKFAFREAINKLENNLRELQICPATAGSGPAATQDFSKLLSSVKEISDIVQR
row,SMILES,outcome
1,CCNC(=O)C[C@@H]1N=C(c2ccc(Cl)cc2)c2cc(OC)ccc2-n2c(C)nnc21,inactive
2,Cc1[nH]nc2ccc(-c3cncc(OC[C@@H](N)Cc4c[nH]c5ccccc45)c3)cc12,inactive
3,O=[N+]([O-])O[C@H]1CO[C@H]2[C@@H]1OC[C@H]2O[N+](=O)[O-],inactive
4,O=C(NCCCNc1nc(Nc2ccc(N3CCOCC3)cc2)ncc1C1CC1)C1CCC1,inactive
5,N#Cc1cn([C@@H]2O[C@H](CO)[C@H](O)[C@@H]2O)c2ncnc(N)c12,inactive
6,C/C(O)=C(\C#N)C(=O)Nc1cc(Br)ccc1Br,inactive
